Screening data from PubChem BioAssay.
Hits are enriched below; roughly 21% of the tested compounds scored in any of these assays.
IL-1B inflam inh – inhibitors of inflammasome signaling (IL-1 beta secretion); activity change, % at 57.5 µM; actives 4.7% (n = 360,000); THP-1 LPS/ATP IL-1B secretion, AlphaLISA, 16 h; active compounds read low; in the data active = activity change below about -50%; inconclusive = mostly about -30% to -49%
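THP-1 cells pretreated 1 hr with compounds (up to 57.5 uM final), then stimulated with LPS (250 ng/mL final) plus ATP (1.25 mM final); secreted IL-1B measured by AlphaLISA after 16 hr, decreased signal indicating inhibition.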
DRD3 agonist – D3 dopamine receptor (human) agonism; P35462; D3R DiscoveRx beta-arrestin cells, luminescence, 90 min; max activation, %; actives 0.58% (n = 410,000); AID 652048; in the data active = max activation above about 30%
Target sequence (P35462 whole entry, looked up): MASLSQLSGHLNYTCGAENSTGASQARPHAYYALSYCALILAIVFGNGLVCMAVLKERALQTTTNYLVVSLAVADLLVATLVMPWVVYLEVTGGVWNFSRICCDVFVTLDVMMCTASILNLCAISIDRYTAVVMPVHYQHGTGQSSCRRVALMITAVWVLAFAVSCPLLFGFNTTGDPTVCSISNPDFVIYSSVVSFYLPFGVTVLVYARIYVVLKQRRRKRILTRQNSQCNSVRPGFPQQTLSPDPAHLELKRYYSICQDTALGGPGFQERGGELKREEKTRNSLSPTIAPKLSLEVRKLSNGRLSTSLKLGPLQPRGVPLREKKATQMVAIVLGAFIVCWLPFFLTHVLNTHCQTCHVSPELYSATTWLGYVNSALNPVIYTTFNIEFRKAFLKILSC
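Cells at 1500/well, incubated overnight, then treated with pinned compounds (dopamine as control) for 90 min at 37 degrees C. DiscoveRx reagent added for 30 - 60 minutes at room temperature; luminescence read.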
TDP1 cell CPT – DT40-hTDP1 cell growth loss with CPT | Potency, µM (top dose mostly 46.2 µM), hits mostly inhibitors | chicken DT40 Tdp1-/-;hTDP1 cells + 20 nM CPT, ATP luminescence, 48 h | actives 12% (n = 420,000); note: nearly all actives have a fitted effect of over 55% in size
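Chicken DT40 Tdp1-/- cells stably complemented with human TDP1 were seeded at 400 cells/well in medium containing 20 nM camptothecin, exposed to pin-transferred compounds, and grown at 37 °C for at least 48 hr. Viability was read as ATP luminescence.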
DT40 TDP1 no CPT – qHTS for Inhibitors of human tyrosyl-DNA phosphodiesterase 1 (TDP1): qHTS in cells in absence of CPT | DT40 Tdp1-/- hTDP1 cells, no CPT, ATP luminescence, 48 h | Potency, µM (highest dose often 46.2 µM), usual class: inhibitors | actives 15% (n = 420,000) | AID 686978, 2013; note: nearly all actives have a fitted effect of over 55% in size
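Cells were dispensed at 400 per well, compounds added by pin tool, plates incubated ≥48 hr at 37 °C, then CellTiter-Glo added for 30 min at room temperature before luminescence reading. Line: DT40 Tdp1-/- complemented with hTDP1; camptothecin omitted.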
D3 antag – blocks the human D3 dopamine receptor. P35462. D3R cells, DiscoveRx beta-arrestin luminescence, antagonist mode; active compounds read low. max response, negative = inhibition, %. actives 2.5% (n = 360,000); in the data active = max response below about -50%; inconclusive = no clear call, values can overlap the other calls
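Cells expressing the human receptor were seeded at 1500 cells/well, incubated overnight at 37 degrees C in 5% CO2, then exposed to library compounds with dopamine controls for 90 minutes at 37 degrees C before luminescent detection.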
ClpP mod – qHTS Assay for Activators of ClpP | Potency, µM (titrated, usually from 57.5 µM) | purified B. subtilis ClpP, FRET peptide cleavage, 20 min | ATP-dependent Clp protease proteolytic subunit (Bacillus subtilis (strain 168)), P80244 | actives 1.9% (n = 340,000); active = well fitted falling curve with a large enough effect; inconclusive = small, poorly fitted or top-dose-only effect; inactive = no such curve, though single readings can be large or run the other way; note: the source files actives as falling curves though it sought activators and does not explain the sign; nearly all actives have a fitted effect of over 65% in size
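Purified B. subtilis ClpP, 10 microg/mL final in Tris/HCl pH8 with KCl, BSA, glycerol and Tween-20, cleaved an Abz/nitrotyrosine-quenched decapeptide. Fluorescence (ex 320, em 430) was read at 0 and 20 min at room temperature. Delta was normalized to 5.8 microM ADEP and DMSO/no-enzyme controls.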
A number is an active result; . = inactive; ? = inconclusive; / = not tested or not shown. Unless noted, calls come from the whole dose curve; as a rule, active = well fitted inhibition curve with a large enough effect; inconclusive = small, poorly fitted or top-dose-only effect; inactive = flat fitted curve, though single readings scatter.

SMILES	IL-1B inflam inh	DRD3 agonist	TDP1 cell CPT	DT40 TDP1 no CPT	D3 antag	ClpP mod
COCCNc1nc2cc(-c3ccccc3C)sc2c(=O)n1C	.	.	18.4µM	?	?	.
Cc1ccc(Cn2c(Sc3nnc(C)s3)nc3c2c(=O)[nH]c(=O)n3C)cc1	.	.	?	23µM	.	.
C/C(=N/NC(=O)c1ccc(-c2ccccc2)cc1)c1cccc(O)c1	?	.	.	.	.	.
COc1ccc(Cn2c(C(=O)O)c(CNC3CCCCCC3)c3ccc(OC)cc32)cc1	/	.	16µM	?	/	.
Cc1ccc(CNC(=O)C2CCN(C(=O)c3cnn(-c4ccccc4)c3-n3cccc3)CC2)cc1	/	.	11.6µM	9.2µM	/	.
COc1cccc(C(=O)NCCN2CCN(c3ccccc3)CC2)c1	.	.	.	.	?	.
COc1ccc([C@H]2CC(=O)C[C@@H](CCn3cc(C)nn3)O2)cc1	.	.	.	.	.	.
CCc1nc(N)c(C#N)c(-c2ccccc2OC)c1C	.	.	13µM	.	.	28µM
Cc1ccc2c(c1)-c1nc(-c3ccc4c(c3)NC(=O)CO4)cc(-c3ccc(F)cc3)c1CO2	/	.	5.8µM	4.6µM	/	?
COc1ccc(OC)c(NC(=O)CSc2ncnc3sc(C)cc23)c1	.	.	?	?	.	/
N#Cc1cc2c(nc1SCC(=O)Nc1sc3c(c1C#N)CCC3)CCCCC2	.	.	?	.	.	.
C=CCn1c(CCn2c3ccccc3c3ccccc32)n[nH]c1=S	.	.	.	.	.	.
O=C(Cc1ccccc1)NCCc1ccc(Cl)cc1Cl	.	.	.	.	.	.
COc1ccc(CNS(=O)(=O)c2ccc(-c3cc(C(F)(F)F)on3)s2)cc1OC	/	.	9.2µM	5.2µM	/	.
CC(CCc1ccc(O)cc1)NC(c1ccccc1)c1ccc(Cl)cc1 (stereo unspecified)	-100.3	.	?	?	.	/
Cc1ccccc1-c1nn2c(=O)cc(CN3CCN(C(=O)/C=C/c4ccccc4)CC3)nc2s1	/	.	16.4µM	?	/	.
COc1ccc(Br)cc1/C=N/Nc1ccccn1	.	.	?	.	.	.
NC(=O)COc1ncnc2scc(-c3ccc(F)cc3)c12	.	.	?	.	.	.
Cn1cc(CN2CCCC(C(=O)c3ccc(-c4ccccc4)cc3)C2)cn1 (stereo unspecified)	.	.	.	16.4µM	.	.
CCOC(=O)N1CCN(C(=O)Nc2sc3nc4n(c(=O)c3c2C)CCC(C)CC4)CC1 (stereo unspecified)	.	.	?	?	.	.
COc1ccc(C(=O)Nc2c(N)nc(SCC(=O)NCC3CCCO3)[nH]c2=O)cc1 (stereo unspecified)	.	.	.	.	.	.
O=S1(=O)CCOC[C@H](Cc2ccccc2)N1Cc1cccc(C(F)(F)F)c1	.	.	18µM	?	?	.
CCN1CCN(C(=O)c2cccc(OC3CCN(S(C)(=O)=O)CC3)c2)[C@@H](C)C1=O	.	.	.	.	.	.
CC(=O)c1ccc(OCCn2c(SCC(=O)O)nc3ccccc32)cc1	.	.	.	.	.	.
Cc1cc(C)c2oc(=O)cc(CN3CCN(Cc4ccccc4)CC3)c2c1	.	.	18µM	?	.	.
COC(=O)C1=CN(c2ccc(Oc3ccccc3)cc2)C(N)=C(C#N)C1c1cccc(OC)c1OC (stereo unspecified)	.	.	14.6µM	13µM	.	.
